Source: PubChem BioAssay
Compounds with a hit are over-represented: about 19% of the library has one in this group of screens.
DT40 TDP1 CPT – DT40-hTDP1 cell growth loss with CPT; chicken DT40 Tdp1-/-;hTDP1 cells + 20 nM CPT, ATP luminescence, 48 h; Potency, µM (highest dose often 46.2 µM), without a hit: at the top dose activity change, negative = growth inhibition, actives largely listed as inhibitors; actives 12% (n = 420,000); AID 686979; further: potency means the concentration at half of the fitted maximal effect; on the % scale 0 is the no-effect control and ±100 the full control effect; nearly all actives have a fitted effect of over 55% in size
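Chicken DT40 Tdp1-/- cells stably complemented with human TDP1 were seeded at 400 cells/well in medium containing 20 nM camptothecin, exposed to pin-transferred compounds, and grown at 37 °C for at least 48 hr. Viability was read as ATP luminescence.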
IL1B secr inh – inflammasome signaling inhibition, IL-1 beta readout; activity change, % at 57.5 µM; actives 4.7% (n = 360,000); AID 743279; THP-1 LPS/ATP IL-1B secretion, AlphaLISA, 16 h; stronger effect = lower value; in the data active means activity change below about -50%; inconclusive means mostly about -30% to -49%; further: on the % scale 0 is the no-effect control and ±100 the full control effect
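Secreted IL-1B measured by AlphaLISA bead assay after 16 h compound exposure of THP-1 cells; compounds (final up to 57.5 uM) added 1 h before LPS (250 ng/mL) and ATP (1.25 mM) stimulation; lower signal means less secretion.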
TDP1 block – TDP1 (human) enzyme inhibition. recombinant TDP1, AlphaScreen DNA substrate cleavage. AID 485290. Q9NUW8. Potency, µM (top dose mostly 130 µM), inactives show top-dose activity change, negative = inhibition, usual class: inhibitors. actives 0.28% (n = 350,000); further: potency means the concentration at half of the fitted maximal effect; on the % scale 0 is the no-effect control and ±100 the full control effect; nearly all actives have a fitted effect of over 40% in size
Target sequence (Q9NUW8 whole entry, looked up): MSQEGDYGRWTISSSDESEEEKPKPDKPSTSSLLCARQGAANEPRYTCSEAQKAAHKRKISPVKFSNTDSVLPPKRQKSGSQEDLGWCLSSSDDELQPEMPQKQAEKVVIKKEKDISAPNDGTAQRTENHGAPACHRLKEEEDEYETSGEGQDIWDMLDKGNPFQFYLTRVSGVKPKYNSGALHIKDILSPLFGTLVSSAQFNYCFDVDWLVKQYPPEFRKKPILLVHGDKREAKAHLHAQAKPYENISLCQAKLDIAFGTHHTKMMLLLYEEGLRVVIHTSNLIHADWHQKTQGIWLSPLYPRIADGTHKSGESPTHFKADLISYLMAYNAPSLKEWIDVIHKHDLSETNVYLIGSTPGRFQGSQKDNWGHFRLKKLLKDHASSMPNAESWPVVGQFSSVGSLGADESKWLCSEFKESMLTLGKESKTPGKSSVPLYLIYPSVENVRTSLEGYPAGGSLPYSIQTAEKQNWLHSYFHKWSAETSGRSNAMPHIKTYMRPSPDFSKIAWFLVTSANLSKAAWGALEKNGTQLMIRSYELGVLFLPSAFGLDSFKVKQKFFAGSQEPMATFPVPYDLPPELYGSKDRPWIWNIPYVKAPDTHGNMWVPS
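Here, a 5' biotin and 3' phosphotyrosine-FITC DNA oligonucleotide reports Tdp1 activity: intact substrate bridges AlphaScreen beads, while cleavage leaves a 3' phosphate and drops signal. All incubations at room temperature.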
DT40 TDP1 no CPT – qHTS for Inhibitors of human tyrosyl-DNA phosphodiesterase 1 (TDP1): qHTS in cells in absence of CPT; DT40 Tdp1-/- hTDP1 cells, no CPT, ATP luminescence, 48 h; Potency, µM (series often up to 46.2 µM), without a hit: top-dose activity change, negative = growth inhibition, most hits filed as inhibitors; actives 15% (n = 420,000); AID 686978, 2013; further: potency means the concentration at half of the fitted maximal effect; on the % scale 0 is the no-effect control and ±100 the full control effect; nearly all actives have a fitted effect of over 55% in size
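Seeded 400 DT40-hTDP1 cells/well (vehicle DMSO, no 20 nM CPT); pinned compounds; ≥48 hr at 37 °C; CellTiter-Glo luminescence as viability measure.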
HepG2 viability – kills HepG2 cells in TGF-b inhibitor counter-screen; actives 0.76% (n = 410,000); Potency, µM (series often up to 46.1 µM), for inactives: top-dose activity change, negative = cytotoxicity, actives largely listed as cytotoxic; HepG2 CAGA-GFP viability, ATP luminescence, 18 h; further: potency means the concentration at half of the fitted maximal effect
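HepG2 CAGA-GFP cells (1000/well, DMEM with 1% FBS) received compound, then TGF-beta at 500 pg/mL final, and were incubated 18 hours at 37 degrees C. Viability was read by CellTiter-Glo luminescence. Media-only wells were set as complete cell-killing and DMSO as no toxicity.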
TGFb inhibitor – blocks TGF-b signaling | HepG2 CAGA-GFP TGF-b/SMAD3 reporter, GFP fluorescence, 18 h; TGF-beta stimulated, 500 pg/mL final | Potency, µM (top dose mostly 46.1 µM), inactives show top-dose activity, negative = inhibition, usual class: inhibitors | actives 1.2% (n = 410,000); further: potency means the concentration at half of the fitted maximal effect; on the % scale 0 is the no-effect control and ±100 the full control effect; nearly all actives have a fitted effect of over 65% in size
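Cell-based qHTS in HEPG2 carrying a CAGA-GFP Smad reporter; compounds added before 500 pg/mL final TGF-beta, 18 h incubation at 37 degrees C, GFP fluorescence quantified per cell by imaging cytometry.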
Numbers without * were called inactive; ? = inconclusive; / = no result shown; ! = not confirmed by another sample; [ ] = remark or other dose. Unless noted, the call rests on the fitted dose curve; in most records, active means well fitted curve in the direction sought with a large enough effect; inconclusive means small, poorly fitted or top-dose-only effect, or another doubt; inactive means no such curve, though single readings can be large; an effect the other way counts as inactive or inconclusive.

SMILES	DT40 TDP1 CPT	IL1B secr inh	TDP1 block	DT40 TDP1 no CPT	HepG2 viability	TGFb inhibitor
CN(C(=O)COC(=O)C1CCN(S(=O)(=O)c2c(Cl)cccc2Cl)CC1)C1CCCCC1	?	-9	-1%	-21%	8%	8%
O=C(CCc1nnc(CCCc2ccccc2)o1)NC(C1CC1)C1CC1	-1%	-25	1%	-20%	-3%	0%
CCC(C)NS(=O)(=O)c1ccc(S(=O)(=O)N(CCc2ccc(OC)c(OC)c2)Cc2cccs2)cc1 (stereo unspecified)	10µM*	-15	0%	7.3µM*	-5%	?
CCOCCCNC(=O)c1cc2cc3cc(OC)ccc3nc2o1	16µM*	-2	/	-29%	3%	10%
O=C(OCc1cn([C@H]2CN(Cc3cccs3)[C@@H](c3ccccc3)C[C@@H]2O)nn1)c1ccccc1	18µM*	21	/	21µM*	-65%	?
COc1ccc(CCNC(=O)CN2C(=O)COc3ccc(S(=O)(=O)N4CCCC4)cc32)c(OC)c1	18µM*!	-29	0%	16µM*!	0%	1%
CCN(CC(=O)NCc1ccc(F)cc1)C(=O)/C=C/c1cc(OC)ccc1OC	3%	26	6%	-28%	-12%	24%
Cc1ccc(S(=O)(=O)N(C)C)cc1NC(=O)CN1CCN(Cc2ccccc2)CC1	11%	22	3%	-2%	-5%	-3%
O=C(O)CNC(=O)C1(NC(=O)OCc2ccccc2)CCCC1	?	7	/	-3%	-43%	14%
O=C1C2C(c3ccccc3)CC=CC2[C@H](c2ccoc2)N1Cc1ccccc1 (stereo partly specified)	?	-12	5%	?	-14%	?
CCCNC(=O)C1(C)CCCN(CCOc2ccccc2)C1 (stereo unspecified)	?	-15	/	?	-5%	5%
COc1ccc(OC)c(NC(=O)c2cccc3c2C(=O)N(C2CCCCC2)C3)c1	?	-7	6%	16µM*!	-27%	-1%
O=C(c1cc(COc2cccc3cccnc23)on1)N1CCC[C@H]1CO	-3%	-64*	/	0%	-9%	-6%
Cc1ccccc1C(=O)NC(=S)Nc1ccc(S(=O)(=O)N(C)c2ccccc2)cc1	23µM*	-2	-1%	23µM*	7%	8%
COc1cc(NC(=O)c2cc([N+](=O)[O-])ccc2NC(=O)CNCc2ccccn2)cc(OC)c1	2%	93	56µM*	?	-3%	?
CC(C)c1ccc(C(=O)OCC(=O)Nc2cccc(S(=O)(=O)NC3=NCCC3)c2)cc1	-37%	21	/	-22%	-3%	3%
COc1ccc(OC)c(N/C(=N/C(=S)Nc2ccccc2)Nc2nc(C)cc(C)n2)c1	?	-2	0%	8.2µM*	47%	25%
CN(Cc1cnn(Cc2ccccc2)c1)C(=O)c1cccc(S(=O)(=O)N2CCOCC2)c1	7.3µM*	54	2%	5.8µM*	-1%	-15%
CC(CN1CCOCC1)OC(=O)c1ccccc1Cl (stereo unspecified)	13%	-18	5%	0%	-1%	-2%
CCCCS(=O)(=O)NC(=O)C1(C)CCN1C(=O)C/C=C/c1ccccc1 (stereo unspecified)	-7%	0	/	-9%	-7%	3%
COc1ccc(-c2cc(C(=O)Nc3ccc(S(N)(=O)=O)cc3)c3ccccc3n2)cc1OC	-10%	13	/	?	-23%	-8%
CCCCCc1c(-c2ccc(Cl)cc2)ncn1CCc1ccccc1OC	8.2µM*	-63*	/	7.3µM*	/	/
COC(=O)C1CCCCN1C(=O)c1cc(COc2cccc3cccnc23)on1 (stereo unspecified)	-21%	-16	1%	-27%	-9%	3%
COC(=O)C(=Cc1ccccc1[N+](=O)[O-])C(=O)OC	8.2µM*	-66*	10%	12µM*	-41%	?
COC(C[C@@H]1O[C@@H]1[C@H](O)[C@H](C)OCc1ccccc1)OC	-7%	32	2%	-2%	-4%	-17%
SMILES	DT40 TDP1 CPT	IL1B secr inh	TDP1 block	DT40 TDP1 no CPT	HepG2 viability	TGFb inhibitor
CC1(C)CC2CC(C)(CN2S(=O)(=O)c2cccc(C(N)=O)c2)C1 (stereo unspecified)	-30%	6	-5%	?	-16%	-8%
Cc1ccc(C(=O)N2CCN(c3ccccn3)CC2)cc1	-1%	23	-3%	-19%	12%	12%
CCCCc1c(-c2ccccc2)ncn1CCc1ccccc1OC	?	?	/	16µM*	/	/
Cc1cc(Br)ccc1NC(=O)CN1C(=O)C2C3CC(c4ccccc4)C(C3)C2C1=O (stereo unspecified)	?	?	4%	16µM*	-9%	-14%
C[C@@H]1CCC(=O)N(C[C@@H](C)CSc2ccc(Br)cc2)CC1	?	-19	-12%	18µM*	-1%	?
O=C(Nc1cccc(Cl)c1)c1ccc2c(=O)n3c(nc2c1)CCCCC3	23µM*	-74*	4%	?	-22%	-28%
CCC(c1nc2ccccc2[nH]1)n1c(-c2ccnc(Cl)c2)nc2ccccc21 (stereo unspecified)	-8%	?	/	-18%	/	/
CCOc1c(OC)cccc1C1CC(=O)Nc2cc(OC)c(OC)cc21 (stereo unspecified)	?	10	3%	18µM*	-2%	-2%
CCCn1c(CN2CCN(C(=O)OCC)CC2)nc2cc(NC(=O)C(C)C)ccc21	21µM*	0	/	12µM*	-11%	-5%
COc1ccccc1NC(=O)Cn1c(=O)n(Cc2nc(C)no2)c(=O)c2cc3c(cc21)OCO3	3%	/	6%	-23%	-40%	1%
OCCC1CN(Cc2cnc(-c3ccccc3)s2)CCN1C1CCCCC1 (stereo unspecified)	-5%	-3	6%	?	-22%	0%
COc1ccc(OC)c(NC(=O)C(OC(=O)CNC(=O)c2ccccc2)c2ccccc2)c1 (stereo unspecified)	/	/	1%	/	/	/
CCCCCCCn1c(NC(=O)CC)nc2ccccc21	?	/	/	21µM*	6%	?
O=C(CSc1ccc2ccccc2n1)Nc1ccc(N2CCOCC2)cc1	22%	18	-3%	-12%	-4%	?
